Results filed as inconclusive are left out. Active and inactive are the calls of the source. Rule for the calls, unless noted: active = hit-call score of the fitted dose curve at least 0.9, where 1 is the maximum; inactive = score below 0.9.
Legend:
[1] = biological target: human Peroxisome Proliferator-activated Receptor delta (PPARd), PPARD (gene 5467) (UniProt Q03181); experiment: ATG_PPARd_TRANS: Attagene TRANS-FACTORIAL HepG2 Assay for human Peroxisome Proliferator-activated Receptor delta (PPARd) (AID 2283002; active = hit-call score of the fitted dose curve at least 0.9, where 1 is the maximum)
Sequence of human Peroxisome Proliferator-activated Receptor delta (PPARd), PPARD (gene 5467) (Q03181 whole entry, looked up, the tested form may be a part): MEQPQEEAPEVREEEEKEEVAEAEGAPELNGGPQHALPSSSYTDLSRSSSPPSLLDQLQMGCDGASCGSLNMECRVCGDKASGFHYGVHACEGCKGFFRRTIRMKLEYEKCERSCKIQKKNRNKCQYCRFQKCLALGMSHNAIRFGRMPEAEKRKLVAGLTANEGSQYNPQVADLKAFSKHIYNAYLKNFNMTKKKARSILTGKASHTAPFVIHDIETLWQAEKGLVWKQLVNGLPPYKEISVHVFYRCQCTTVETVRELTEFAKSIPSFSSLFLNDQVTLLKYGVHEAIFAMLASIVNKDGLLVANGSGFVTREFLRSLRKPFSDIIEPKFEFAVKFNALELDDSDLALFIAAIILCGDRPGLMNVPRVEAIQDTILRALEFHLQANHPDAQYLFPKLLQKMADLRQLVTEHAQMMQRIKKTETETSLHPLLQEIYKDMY
In short: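 Fluorescence from capillary electrophoresis of labelled RT-PCR reporter fragments gives the signal; DMSO sets baseline. Cells: HepG2 transiently carrying GAL4-UAS reporter units plus chimeric nuclear receptor-Gal4 proteins, exposed to chemicals for 24 h.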

[2] = read-out: Intercellular Adhesion Molecule 1 (ICAM1), ICAM1 (gene 3383); experiment: BSK_3C_ICAM1: BioMAP Diversity Plus: 3C Assay for Intercellular Adhesion Molecule 1 (ICAM1) Biomarker Activity (AID 2283003); details: primary human endothelial cells (HUVEC); actives raise or lower the signal
In short: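 Human vascular endothelial primary cells, 3C conditions, 24 h treatment. ICAM-1 by ELISA.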

[3] = BSK_3C_Proliferation: Cell Proliferation Assessment in the BioMAP Diversity Plus: 3C Assay (AID 2283006); details: primary human endothelial cells (HUVEC);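 for AC50: potency may reflect either rise or fall in cell number versus DMSO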
In short: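 Proliferation of human vascular endothelial primary cells after 48 h dosing, quantified as SRB-stained protein at 560 nm relative to DMSO.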

[4] = biological target: Peroxisome proliferator-activated receptor gamma (Homo sapiens) (UniProt P37231); experiment: ATG_PPARg_TRANS: Attagene TRANS-FACTORIAL HepG2 Assay for human Peroxisome Proliferator-activated Receptor-gamma (PPARg) (AID 2283007; active = hit-call score of the fitted dose curve at least 0.9, where 1 is the maximum)
Sequence of Peroxisome proliferator-activated receptor gamma (Homo sapiens) (P37231 whole entry, looked up, the tested form may be a part): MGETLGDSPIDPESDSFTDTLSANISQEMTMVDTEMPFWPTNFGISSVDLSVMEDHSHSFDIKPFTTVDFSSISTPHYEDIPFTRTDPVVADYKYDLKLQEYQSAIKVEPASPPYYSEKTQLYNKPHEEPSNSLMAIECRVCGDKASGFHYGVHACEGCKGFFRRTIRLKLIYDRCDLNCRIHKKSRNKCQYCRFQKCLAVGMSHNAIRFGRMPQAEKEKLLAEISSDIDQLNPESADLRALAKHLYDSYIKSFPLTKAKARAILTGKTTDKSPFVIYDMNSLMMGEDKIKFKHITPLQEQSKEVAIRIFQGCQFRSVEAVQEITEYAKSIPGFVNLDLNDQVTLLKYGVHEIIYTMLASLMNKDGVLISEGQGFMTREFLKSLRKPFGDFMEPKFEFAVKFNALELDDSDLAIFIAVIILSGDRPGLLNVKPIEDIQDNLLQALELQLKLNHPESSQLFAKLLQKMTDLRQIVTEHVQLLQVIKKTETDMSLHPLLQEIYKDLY
In short: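 After 24 h of chemical exposure, transfected HepG2 cells carrying PPARγ-Gal4 chimera reporter constructs are lysed for RNA. Reporter transcripts are measured by RT-PCR and capillary electrophoresis with fluorescent labelling, and gain of signal is fitted versus DMSO.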

[5] = biological target: Nuclear receptor subfamily 1 group I member 2 (Homo sapiens) (UniProt O75469); experiment: ATG_PXR_TRANS: Attagene TRANS-FACTORIAL HepG2 Assay for human Pregnane X Receptor (PXR) (AID 2283008; active = hit-call score of the fitted dose curve at least 0.9, where 1 is the maximum)
Sequence of Nuclear receptor subfamily 1 group I member 2 (Homo sapiens) (O75469 whole entry, looked up, the tested form may be a part): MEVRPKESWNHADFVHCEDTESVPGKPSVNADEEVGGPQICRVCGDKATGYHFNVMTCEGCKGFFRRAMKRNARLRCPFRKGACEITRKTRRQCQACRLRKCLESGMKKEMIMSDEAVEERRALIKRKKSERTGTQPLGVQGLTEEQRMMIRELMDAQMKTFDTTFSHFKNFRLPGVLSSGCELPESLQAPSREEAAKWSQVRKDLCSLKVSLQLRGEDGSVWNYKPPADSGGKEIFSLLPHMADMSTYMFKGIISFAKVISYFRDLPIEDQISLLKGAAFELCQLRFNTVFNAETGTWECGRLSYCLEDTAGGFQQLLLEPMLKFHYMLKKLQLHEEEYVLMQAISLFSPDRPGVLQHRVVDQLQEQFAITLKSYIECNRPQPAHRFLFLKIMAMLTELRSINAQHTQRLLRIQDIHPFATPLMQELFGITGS
In short: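 HepG2 cells transiently transfected with multiple reporter units, here a PXR-GAL4 chimera driving a GAL4-UAS reporter; 24 h compound exposure. Reporter mRNA measured by RT-PCR, FAM labelling and capillary electrophoresis; gain of signal fitted against DMSO baseline.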

[6] = biological target: human RAR-related Orphan Receptor beta (RORb), RORB (gene 6096) (UniProt Q92753); experiment: ATG_RORb_TRANS: Attagene TRANS-FACTORIAL HepG2 Assay for human RAR-related Orphan Receptor beta (RORb) (AID 2283010; active = hit-call score of the fitted dose curve at least 0.9, where 1 is the maximum)
Sequence of human RAR-related Orphan Receptor beta (RORb), RORB (gene 6096) (Q92753 whole entry, looked up, the tested form may be a part): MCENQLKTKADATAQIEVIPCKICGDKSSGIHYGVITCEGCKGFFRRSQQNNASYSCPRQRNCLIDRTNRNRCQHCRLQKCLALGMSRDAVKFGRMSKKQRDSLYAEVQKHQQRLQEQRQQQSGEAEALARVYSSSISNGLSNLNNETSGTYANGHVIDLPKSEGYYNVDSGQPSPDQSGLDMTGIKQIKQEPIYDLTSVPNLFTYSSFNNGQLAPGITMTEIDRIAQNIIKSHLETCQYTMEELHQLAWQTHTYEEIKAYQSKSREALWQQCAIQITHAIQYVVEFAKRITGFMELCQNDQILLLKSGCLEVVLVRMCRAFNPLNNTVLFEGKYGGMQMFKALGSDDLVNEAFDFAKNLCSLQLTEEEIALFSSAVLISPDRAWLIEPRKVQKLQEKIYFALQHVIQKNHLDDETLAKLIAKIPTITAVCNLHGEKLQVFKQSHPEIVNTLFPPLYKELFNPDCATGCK
In short: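 In this TRANS-format test, human HepG2 cells express chimeric NR-Gal4 fusion proteins driving GAL4-UAS reporters. After 24 h dosing, reporter transcripts are measured by fluorescent RT-PCR/capillary electrophoresis, with DMSO as negative control.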

[7] = biological target: human RAR-related Orphan Receptor gamma (RORg), RORC (gene 6097) (UniProt P51449); experiment: ATG_RORg_TRANS: Attagene TRANS-FACTORIAL HepG2 Assay for human RAR-related Orphan Receptor gamma (RORg) (AID 2283011; active = hit-call score of the fitted dose curve at least 0.9, where 1 is the maximum)
Sequence of human RAR-related Orphan Receptor gamma (RORg), RORC (gene 6097) (P51449 whole entry, looked up, the tested form may be a part): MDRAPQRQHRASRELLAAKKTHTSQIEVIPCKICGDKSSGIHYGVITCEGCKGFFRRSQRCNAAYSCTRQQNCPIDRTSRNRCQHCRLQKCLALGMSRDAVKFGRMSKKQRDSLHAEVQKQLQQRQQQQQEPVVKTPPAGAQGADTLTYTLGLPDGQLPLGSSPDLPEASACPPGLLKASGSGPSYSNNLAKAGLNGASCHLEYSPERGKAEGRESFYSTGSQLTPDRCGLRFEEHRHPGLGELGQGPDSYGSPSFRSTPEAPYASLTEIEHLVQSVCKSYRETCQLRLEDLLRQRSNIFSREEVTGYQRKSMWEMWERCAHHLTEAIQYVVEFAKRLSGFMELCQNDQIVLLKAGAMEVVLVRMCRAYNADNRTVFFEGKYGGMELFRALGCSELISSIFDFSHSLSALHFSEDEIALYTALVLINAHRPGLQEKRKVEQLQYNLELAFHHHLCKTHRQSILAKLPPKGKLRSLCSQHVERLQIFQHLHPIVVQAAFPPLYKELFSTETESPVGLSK
In short: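 Readout: reporter transcript induction (RT-PCR, fluorescent primer extension, capillary electrophoresis) after 24 h compound exposure of transiently transfected HepG2 cells carrying a RORg-Gal4 chimera and GAL4-UAS reporters; DMSO served as baseline, with increasing signal fitted.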

[8] = biological target: Retinoic acid receptor RXR-alpha (Homo sapiens) (UniProt P19793); experiment: ATG_RXRa_TRANS: Attagene TRANS-FACTORIAL HepG2 Assay for human Retinoid X Receptor alpha (RXRa) (AID 2283012; active = hit-call score of the fitted dose curve at least 0.9, where 1 is the maximum)
Sequence of Retinoic acid receptor RXR-alpha (Homo sapiens) (P19793 whole entry, looked up, the tested form may be a part): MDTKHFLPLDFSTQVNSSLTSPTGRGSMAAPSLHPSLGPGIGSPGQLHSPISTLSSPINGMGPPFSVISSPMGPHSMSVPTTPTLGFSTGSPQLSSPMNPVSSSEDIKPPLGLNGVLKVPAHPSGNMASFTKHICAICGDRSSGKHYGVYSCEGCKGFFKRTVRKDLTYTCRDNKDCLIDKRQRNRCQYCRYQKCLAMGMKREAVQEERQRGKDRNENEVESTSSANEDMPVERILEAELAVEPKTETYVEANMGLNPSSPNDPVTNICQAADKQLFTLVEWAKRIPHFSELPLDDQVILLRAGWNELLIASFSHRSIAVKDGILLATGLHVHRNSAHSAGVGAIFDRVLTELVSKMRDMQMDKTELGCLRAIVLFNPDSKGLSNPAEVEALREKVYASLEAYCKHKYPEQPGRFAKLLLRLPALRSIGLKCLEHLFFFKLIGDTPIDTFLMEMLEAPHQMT
In short: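 Cells (HepG2) carried transiently transfected GAL4-responsive reporter units. Following a 24 h chemical incubation, reporter mRNA induction was read via RT-PCR fragment analysis; DMSO served as negative control and baseline.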

[9] = biological target: human Retinoid X Receptor beta (RXRb), RXRB (gene 6257) (UniProt P28702); experiment: ATG_RXRb_TRANS: Attagene TRANS-FACTORIAL HepG2 Assay for human Retinoid X Receptor beta (RXRb) (AID 2283013; active = hit-call score of the fitted dose curve at least 0.9, where 1 is the maximum)
Sequence of human Retinoid X Receptor beta (RXRb), RXRB (gene 6257) (P28702 whole entry, looked up): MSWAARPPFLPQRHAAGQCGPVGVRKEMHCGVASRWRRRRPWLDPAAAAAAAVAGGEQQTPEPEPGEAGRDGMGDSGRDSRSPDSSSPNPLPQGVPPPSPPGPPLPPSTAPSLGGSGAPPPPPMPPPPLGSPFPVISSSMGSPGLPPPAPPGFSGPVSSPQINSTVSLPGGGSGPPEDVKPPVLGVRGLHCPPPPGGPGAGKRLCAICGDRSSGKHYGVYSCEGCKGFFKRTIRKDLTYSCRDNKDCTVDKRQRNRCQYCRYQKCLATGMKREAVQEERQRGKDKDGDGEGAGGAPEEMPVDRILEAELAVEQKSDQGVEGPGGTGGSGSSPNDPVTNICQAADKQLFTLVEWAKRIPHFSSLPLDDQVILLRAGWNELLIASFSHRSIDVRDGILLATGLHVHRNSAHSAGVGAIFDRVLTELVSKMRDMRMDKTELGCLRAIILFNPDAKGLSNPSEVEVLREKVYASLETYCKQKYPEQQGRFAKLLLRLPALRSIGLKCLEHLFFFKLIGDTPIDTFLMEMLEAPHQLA
In short: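 Multiplexed TRANS reporter assay in HepG2; 24 h dosing; reporter mRNA by RT-PCR/CE fluorescence; gain-of-signal relative to DMSO.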

[10] = read-out: E-selectin (Homo sapiens) (UniProt P16581); experiment: BSK_3C_Eselectin: BioMAP Diversity Plus: 3C Assay for Eselectin Biomarker Activity (AID 2283015); details: primary human endothelial cells (HUVEC); actives raise or lower the signal
In short: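 Primary human umbilical vein endothelial cells (3C system) were dosed with chemical and cell-surface E-selectin measured by ELISA 24 h later. Bidirectional curve fitting used DMSO as negative control and baseline.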

[11] = read-out: Interleukin-1 alpha (IL1a), IL1A (gene 3552); experiment: BSK_BE3C_IL1a: BioMAP Diversity Plus: BE3C Assay for Interleukin-1 alpha (IL1a) Biomarker Activity (AID 2283016); details: primary human bronchial epithelial cells; actives raise or lower the signal
In short: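 Cultures of primary human bronchial epithelial cells receive test chemical. After 24 h, IL-1a is quantified by ELISA, while parallel wells are fixed in TCA and SRB-stained for total protein. Changes in either direction are fitted relative to DMSO.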

[12] = read-out: Monocyte Chemoattractant Protein-1 (MCP1), CCL2 (gene 6347); experiment: BSK_3C_MCP1: BioMAP Diversity Plus: 3C Assay for Monocyte Chemoattractant Protein-1 (MCP1) Biomarker Activity (AID 2283017); details: primary human endothelial cells (HUVEC); actives raise or lower the signal
In short: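 Primary human umbilical vein endothelial cells (3C system) were exposed to test chemical for 24 h, after which MCP-1 was quantified by ELISA. Activity was fitted bidirectionally against DMSO as negative control and baseline.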

[13] = read-out: Monocyte Chemoattractant Protein-1 (MCP1), CCL2 (gene 6347); experiment: BSK_4H_MCP1: BioMAP Diversity Plus: 4H Assay for Monocyte Chemoattractant Protein-1 (MCP1) Biomarker Activity (AID 2283018); details: primary human endothelial cells (HUVEC); actives raise or lower the signal
In short: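 Readout: MCP-1 ELISA on compound-treated HUVEC, sampled 24 h post-dosing. Baseline and negative control DMSO; bidirectional fit. Overt toxicity checked alongside by sulforhodamine B protein staining at time of biomarker measurement.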

[14] = read-out: Human Leukocyte Antigen - DR isotype (HLADR), HLA-DRA (gene 3122); experiment: BSK_3C_HLADR: BioMAP Diversity Plus: 3C Assay for Human Leukocyte Antigen - DR isotype (HLADR) Biomarker Activity (AID 2283019); details: primary human endothelial cells (HUVEC); actives raise or lower the signal
In short: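 Primary human umbilical vein endothelial cells (3C system) were dosed with compound and cell-surface HLA-DR was quantified by ELISA at 24 h. Activity was fitted bidirectionally against DMSO as negative control and baseline.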

[15] = read-out: Interleukin-8 (IL8), CXCL8 (gene 3576); experiment: BSK_3C_IL8: BioMAP Diversity Plus: 3C Assay for Interleukin-8 (IL8) Biomarker Activity (AID 2283020); details: primary human endothelial cells (HUVEC); actives raise or lower the signal
In short: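 Human vascular endothelial cells (umbilical vein) in the 3C system; IL-8 level detected by ELISA at 24 h post-dose, with DMSO as baseline.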

[16] = read-out: Monokine induced gamma interferon (MIG), CXCL9 (gene 4283); experiment: BSK_3C_MIG: BioMAP Diversity Plus: 3C Assay for Monokine induced gamma interferon (MIG) Biomarker Activity (AID 2283021); details: primary human endothelial cells (HUVEC); actives raise or lower the signal
In short: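 After 24 h of treatment, human umbilical vein endothelial cultures (3C system) had their MIG biomarker level determined by ELISA, with DMSO serving as negative control.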

[17] = biological target: human Retinoic Acid Receptor gamma (RARg), RARG (gene 5916) (UniProt P13631); experiment: ATG_RARg_TRANS: Attagene TRANS-FACTORIAL HepG2 Assay for human Retinoic Acid Receptor gamma (RARg) (AID 2283009; active = hit-call score of the fitted dose curve at least 0.9, where 1 is the maximum)
Sequence of human Retinoic Acid Receptor gamma (RARg), RARG (gene 5916) (P13631 whole entry, looked up, the tested form may be a part): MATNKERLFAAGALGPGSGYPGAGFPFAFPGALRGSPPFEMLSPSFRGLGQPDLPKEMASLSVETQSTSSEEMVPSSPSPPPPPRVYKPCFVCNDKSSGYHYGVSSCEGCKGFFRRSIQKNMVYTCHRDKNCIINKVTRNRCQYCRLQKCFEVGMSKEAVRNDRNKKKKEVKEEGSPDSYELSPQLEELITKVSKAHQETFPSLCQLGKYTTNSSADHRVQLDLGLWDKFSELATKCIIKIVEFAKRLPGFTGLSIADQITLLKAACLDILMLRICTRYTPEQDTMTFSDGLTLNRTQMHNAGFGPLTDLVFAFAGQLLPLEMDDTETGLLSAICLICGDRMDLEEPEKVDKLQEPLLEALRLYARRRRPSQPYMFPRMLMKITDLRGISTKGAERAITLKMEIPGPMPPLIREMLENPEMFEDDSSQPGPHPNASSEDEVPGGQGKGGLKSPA
In short: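 HepG2, RARg-GAL4 TRANS system, 24 h exposure; reporter mRNA by RT-PCR + CE fluorescence; increase over DMSO.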

[18] = biological target: human Thyroid Receptor alpha (THRa1), THRA (gene 7067) (UniProt P10827); experiment: ATG_THRa1_TRANS: Attagene TRANS-FACTORIAL HepG2 Assay for human Thyroid Receptor alpha (THRa1) (AID 2283014; active = hit-call score of the fitted dose curve at least 0.9, where 1 is the maximum)
Sequence of human Thyroid Receptor alpha (THRa1), THRA (gene 7067) (P10827 whole entry, looked up, the tested form may be a part): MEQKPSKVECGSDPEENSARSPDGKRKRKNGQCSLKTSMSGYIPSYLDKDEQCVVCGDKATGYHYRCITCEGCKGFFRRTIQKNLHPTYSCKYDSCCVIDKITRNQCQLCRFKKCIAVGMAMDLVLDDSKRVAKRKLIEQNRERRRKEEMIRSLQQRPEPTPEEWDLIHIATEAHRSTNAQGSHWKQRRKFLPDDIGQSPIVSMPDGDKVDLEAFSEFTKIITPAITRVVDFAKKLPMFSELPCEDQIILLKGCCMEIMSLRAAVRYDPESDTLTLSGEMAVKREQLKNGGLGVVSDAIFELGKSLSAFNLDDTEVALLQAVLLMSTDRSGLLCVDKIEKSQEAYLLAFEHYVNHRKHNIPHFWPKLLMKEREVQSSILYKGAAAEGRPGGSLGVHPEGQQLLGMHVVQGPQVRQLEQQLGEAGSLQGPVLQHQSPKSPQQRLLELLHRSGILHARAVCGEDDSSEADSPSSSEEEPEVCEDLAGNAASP
In short: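 HepG2 cells transiently transfected with multiplexed GAL4-UAS reporter units for exogenous chimeric THRa1-Gal4; reporter mRNA measured 24 h after dosing by RT-PCR, 6-FAM labelling, HpaI digestion and capillary electrophoresis. Gain-of-signal fitted versus DMSO baseline.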

[19] = biological target: human Peroxisome Proliferator-activated Receptor alpha (PPARa), PPARA (gene 5465) (UniProt Q07869); experiment: ATG_PPARa_TRANS: Attagene TRANS-FACTORIAL HepG2 Assay for human Peroxisome Proliferator-activated Receptor alpha (PPARa) (AID 2283001; active = hit-call score of the fitted dose curve at least 0.9, where 1 is the maximum;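 for AC50: potency for gain of reporter signal over DMSO so agonist or activator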)
In short: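 Measures transcriptional activity of an exogenous chimeric PPARa-Gal4 protein in transiently transfected HepG2 cells after 24 h dosing. Reporter mRNA quantified via RT-PCR and capillary electrophoresis; DMSO served as negative control.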

[20] = biological target: Retinoic acid receptor alpha (Homo sapiens) (UniProt P10276); experiment: ATG_RARa_TRANS: Attagene TRANS-FACTORIAL HepG2 Assay for human Retinoic Acid Receptor alpha (RARa) (AID 2283005; active = hit-call score of the fitted dose curve at least 0.9, where 1 is the maximum)
In short: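 HepG2 transiently transfected with multiplex GAL4-UAS reporter units including a human RARa–GAL4 chimera; 24 h compound exposure. Reporter mRNA quantified by RT-PCR, 6-FAM labeling and capillary electrophoresis; gain of signal versus DMSO.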

Measured: AC50

Sequence of E-selectin (Homo sapiens) (P16581 whole entry, looked up): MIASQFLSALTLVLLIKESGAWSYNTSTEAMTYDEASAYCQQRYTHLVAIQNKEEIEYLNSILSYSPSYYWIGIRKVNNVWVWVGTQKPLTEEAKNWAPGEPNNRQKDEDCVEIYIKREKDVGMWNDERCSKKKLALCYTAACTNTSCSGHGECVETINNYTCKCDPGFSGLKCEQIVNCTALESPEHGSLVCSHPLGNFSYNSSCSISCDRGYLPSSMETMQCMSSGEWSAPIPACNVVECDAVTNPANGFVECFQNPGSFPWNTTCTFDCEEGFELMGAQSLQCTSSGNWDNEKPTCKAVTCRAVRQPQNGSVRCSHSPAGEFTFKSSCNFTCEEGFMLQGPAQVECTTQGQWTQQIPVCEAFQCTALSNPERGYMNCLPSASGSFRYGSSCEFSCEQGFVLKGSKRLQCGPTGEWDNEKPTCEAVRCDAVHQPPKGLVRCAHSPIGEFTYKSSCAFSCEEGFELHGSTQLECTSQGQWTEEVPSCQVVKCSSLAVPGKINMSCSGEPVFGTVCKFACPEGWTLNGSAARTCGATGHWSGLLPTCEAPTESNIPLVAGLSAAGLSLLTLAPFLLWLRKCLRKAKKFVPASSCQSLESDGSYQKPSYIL

CC(=O)OC/C=C(\C)CCC=C(C)C
inactive: [1] | [2] | [3] | [4] | [5] | [6] | [7] | [8] | [9] | [10] | [11] | [12] | [13] | [14] | [15] | [16]

C[Si]1(C)O[Si](C)(C)O[Si](C)(C)O[Si](C)(C)O1
inactive: [1] | [2] | [3] | [4] | [5] | [6] | [7] | [10] | [11] | [12] | [13] | [14] | [15] | [16]
active: [9] 46.9 µM

CNCc1cc(F)ccc1Oc1ccc(Cl)c(Cl)c1
active: [3] 23.9 µM | [10] 4.88 µM | [12] 20 µM | [13] 11.6 µM | [14] 32.4 µM | [15] 20 µM
inactive: [1] | [2] | [4] | [5] | [17] | [7] | [8] | [9] | [18] | [11] | [16]

CCCCCCCCCCO
active: [19] 128 µM | [3] 33 µM | [4] 41.1 µM
inactive: [2] | [17] | [10] | [11] | [12] | [13] | [14] | [15] | [16]

CC1(C)NC(=O)NC1=O
inactive: [1] | [2] | [20] | [3] | [5] | [6] | [8] | [9] | [18] | [10] | [11] | [12] | [13] | [14] | [15] | [16]

O=C(OCCCCCOC(=O)c1ccccc1)c1ccccc1
inactive: [1] | [2] | [20] | [4] | [5] | [9] | [18] | [10] | [11] | [12] | [13] | [14] | [15] | [16]
active: [3] 29.7 µM

CCCCCCCCCCCCCCCCCC(=O)O
inactive: [19] | [2] | [4] | [17] | [7] | [10] | [11] | [12] | [13] | [14] | [15] | [16]
active: [3] 3.97 µM

Nc1ccccc1N
inactive: [1] | [2] | [20] | [4] | [5] | [17] | [6] | [8] | [9] | [18] | [11] | [12] | [13] | [15] | [16]
active: [3] 9.14 µM | [10] 17.2 µM | [14] 20 µM
